The source of these data is article PMC7862700, “An all-to-all approach to the identification of sequence-specific readers for epigenetic DNA modifications on cytosine”.

Holding throughout (experiment): DAPPL (digital affinity profiling via proximity ligation, sequencing); 10 mM Tris-HCl pH 7.5, 50 mM NaCl, 1 mM DTT, 4% glycerol, room temperature, 30 min; GST-TFs on glutathione beads, 16-mer random dsDNA library, 0.1% formaldehyde crosslink after washing; high values mean tight binding
One assay concerns the target T1, FEV (Homo sapiens, UniProt Q99581 1-238).
T1 sequence: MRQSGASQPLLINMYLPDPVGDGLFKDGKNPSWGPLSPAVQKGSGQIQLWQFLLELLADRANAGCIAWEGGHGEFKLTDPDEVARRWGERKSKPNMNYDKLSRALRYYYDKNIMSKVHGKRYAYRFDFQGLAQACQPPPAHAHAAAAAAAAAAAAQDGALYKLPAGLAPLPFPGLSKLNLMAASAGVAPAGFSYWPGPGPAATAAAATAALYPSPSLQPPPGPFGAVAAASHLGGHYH
Conditions: protein: recombinant; tags: N-terminal GST; dsDNA, one strand shown. In short, it runs like this: (§1)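 GST fusions of human transcription factors were expressed in yeast and captured with glutathione beads. Once given DNA barcodes and pooled alongside a tag-only sample, they were incubated for 30 min at room temperature with 200 nmole of a random double-stranded 16-mer DNA library in Tris/NaCl/DTT/glycerol buffer, then washed, crosslinked (0.1% formaldehyde), proximity-ligated, PCR-amplified and sequenced on an Illumina NextSeq500. The binding signal of each hexamer is its read frequency for a factor divided by its frequency for the tag-only sample.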

For a further assay, the target named is ETV5 (Homo sapiens, UniProt P41161 1-510). Conditions: protein: recombinant; tags: N-terminal GST; dsDNA, one strand shown. Summed up:
as §1

The target in another assay is HSF1 (Homo sapiens, UniProt Q00613 1-529). Conditions: protein: recombinant; tags: N-terminal GST; chain copies: 3; dsDNA, one strand shown. In short, it runs like this: as §1
For another assay, the target named is T2, SPIC (Homo sapiens, UniProt Q8N5J4 1-248).
T2 sequence: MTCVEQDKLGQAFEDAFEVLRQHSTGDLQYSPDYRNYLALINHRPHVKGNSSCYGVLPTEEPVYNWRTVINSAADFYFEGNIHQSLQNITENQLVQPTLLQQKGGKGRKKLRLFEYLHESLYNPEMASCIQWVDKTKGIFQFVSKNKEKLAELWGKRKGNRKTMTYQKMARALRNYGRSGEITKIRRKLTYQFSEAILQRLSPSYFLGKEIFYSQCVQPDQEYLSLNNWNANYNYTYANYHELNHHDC
Conditions: protein: recombinant; tags: N-terminal GST; dsDNA, one strand shown. In short, it runs like this:
as §1

For another assay, the target named is ELF4 (Homo sapiens, UniProt Q99607 1-663). Conditions: protein: recombinant; tags: N-terminal GST; dsDNA, one strand shown. In short, it runs like this:
as §1

The target of a further assay is T3, ELK4 (Homo sapiens, UniProt P28324-2 1-405).
T3 sequence: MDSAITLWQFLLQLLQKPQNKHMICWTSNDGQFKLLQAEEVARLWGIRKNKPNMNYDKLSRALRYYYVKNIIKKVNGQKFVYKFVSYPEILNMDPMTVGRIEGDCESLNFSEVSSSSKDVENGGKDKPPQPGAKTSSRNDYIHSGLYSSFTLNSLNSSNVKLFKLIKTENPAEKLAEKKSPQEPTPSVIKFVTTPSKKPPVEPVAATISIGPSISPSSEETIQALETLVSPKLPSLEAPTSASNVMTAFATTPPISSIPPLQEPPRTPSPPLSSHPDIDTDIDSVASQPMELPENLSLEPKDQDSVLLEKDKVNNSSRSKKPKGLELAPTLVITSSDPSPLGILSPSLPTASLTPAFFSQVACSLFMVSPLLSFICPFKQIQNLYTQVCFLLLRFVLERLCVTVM
Conditions: protein: recombinant; tags: N-terminal GST; dsDNA, one strand shown. In short, it runs like this: as §1

A further assay has as its target T4, ETV2 (Homo sapiens, UniProt O00321 1-342).
T4 sequence: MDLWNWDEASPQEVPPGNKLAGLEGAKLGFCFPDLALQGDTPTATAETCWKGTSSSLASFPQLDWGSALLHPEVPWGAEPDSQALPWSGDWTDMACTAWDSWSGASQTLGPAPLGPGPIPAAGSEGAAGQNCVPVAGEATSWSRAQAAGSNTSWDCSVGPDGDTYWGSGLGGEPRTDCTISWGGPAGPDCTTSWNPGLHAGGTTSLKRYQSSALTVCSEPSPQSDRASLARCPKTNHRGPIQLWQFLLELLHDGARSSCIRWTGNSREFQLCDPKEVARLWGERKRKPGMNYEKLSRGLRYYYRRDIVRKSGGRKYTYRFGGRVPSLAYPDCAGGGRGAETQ
Conditions: protein: recombinant; tags: N-terminal GST; dsDNA, one strand shown. Summed up: as §1

Another assay has as its target T5, ELF3 (Homo sapiens, UniProt P78545 1-371).
T5 sequence: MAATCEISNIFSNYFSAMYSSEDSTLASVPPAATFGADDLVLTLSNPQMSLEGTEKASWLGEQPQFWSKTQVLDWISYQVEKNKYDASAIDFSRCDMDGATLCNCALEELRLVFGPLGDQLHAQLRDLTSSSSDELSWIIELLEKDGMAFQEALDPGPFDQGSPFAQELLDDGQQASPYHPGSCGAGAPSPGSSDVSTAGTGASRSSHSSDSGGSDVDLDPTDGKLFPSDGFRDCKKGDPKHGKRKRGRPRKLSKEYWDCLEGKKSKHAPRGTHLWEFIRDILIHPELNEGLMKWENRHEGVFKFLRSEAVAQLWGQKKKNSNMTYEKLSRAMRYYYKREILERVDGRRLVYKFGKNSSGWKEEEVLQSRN
Conditions: protein: recombinant; tags: N-terminal GST; dsDNA, one strand shown. In short, it runs like this: as §1

In the next assay the target is CRX (Homo sapiens, UniProt O43186 1-299). Conditions: protein: recombinant; tags: N-terminal GST; dsDNA, one strand shown. Summed up: as §1
A further assay concerns the target ETV1 (Homo sapiens, UniProt P50549 1-477). Conditions: protein: recombinant; tags: N-terminal GST; dsDNA, one strand shown. In short, it runs like this:
as §1

In a further assay the target is T6, ERF (Homo sapiens, UniProt P50548 1-548).
T6 sequence: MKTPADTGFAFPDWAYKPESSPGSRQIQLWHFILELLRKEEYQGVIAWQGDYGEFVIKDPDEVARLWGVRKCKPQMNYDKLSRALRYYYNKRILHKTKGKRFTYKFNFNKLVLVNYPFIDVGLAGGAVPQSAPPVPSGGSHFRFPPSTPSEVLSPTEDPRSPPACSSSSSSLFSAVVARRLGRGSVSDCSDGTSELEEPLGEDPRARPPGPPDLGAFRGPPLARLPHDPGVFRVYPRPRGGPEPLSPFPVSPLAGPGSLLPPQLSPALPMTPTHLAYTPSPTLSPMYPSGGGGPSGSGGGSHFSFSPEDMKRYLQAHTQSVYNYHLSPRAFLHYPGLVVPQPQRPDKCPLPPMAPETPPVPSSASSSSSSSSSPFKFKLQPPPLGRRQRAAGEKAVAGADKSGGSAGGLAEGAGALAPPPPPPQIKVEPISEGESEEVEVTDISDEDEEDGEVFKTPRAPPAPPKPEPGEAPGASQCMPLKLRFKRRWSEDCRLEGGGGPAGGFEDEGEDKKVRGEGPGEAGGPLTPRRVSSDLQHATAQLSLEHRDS
Conditions: protein: recombinant; tags: N-terminal GST; dsDNA, one strand shown. Summed up:
as §1

The next assay addresses T7, ETV3L (Homo sapiens, UniProt Q6ZN32 1-361).
T7 sequence: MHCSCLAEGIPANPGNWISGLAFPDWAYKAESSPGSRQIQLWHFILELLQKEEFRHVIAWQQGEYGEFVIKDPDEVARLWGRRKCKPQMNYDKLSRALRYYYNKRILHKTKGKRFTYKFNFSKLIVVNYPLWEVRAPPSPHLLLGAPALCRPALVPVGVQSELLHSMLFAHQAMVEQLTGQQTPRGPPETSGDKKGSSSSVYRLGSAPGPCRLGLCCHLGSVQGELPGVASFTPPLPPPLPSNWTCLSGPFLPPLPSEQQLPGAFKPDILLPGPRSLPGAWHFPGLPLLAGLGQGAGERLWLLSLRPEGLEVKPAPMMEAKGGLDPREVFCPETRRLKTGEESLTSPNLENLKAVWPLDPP
Conditions: protein: recombinant; tags: N-terminal GST; dsDNA, one strand shown. In short, it runs like this:
as §1

In another assay the target is T8, ETS2 (Homo sapiens, UniProt P15036 1-469).
T8 sequence: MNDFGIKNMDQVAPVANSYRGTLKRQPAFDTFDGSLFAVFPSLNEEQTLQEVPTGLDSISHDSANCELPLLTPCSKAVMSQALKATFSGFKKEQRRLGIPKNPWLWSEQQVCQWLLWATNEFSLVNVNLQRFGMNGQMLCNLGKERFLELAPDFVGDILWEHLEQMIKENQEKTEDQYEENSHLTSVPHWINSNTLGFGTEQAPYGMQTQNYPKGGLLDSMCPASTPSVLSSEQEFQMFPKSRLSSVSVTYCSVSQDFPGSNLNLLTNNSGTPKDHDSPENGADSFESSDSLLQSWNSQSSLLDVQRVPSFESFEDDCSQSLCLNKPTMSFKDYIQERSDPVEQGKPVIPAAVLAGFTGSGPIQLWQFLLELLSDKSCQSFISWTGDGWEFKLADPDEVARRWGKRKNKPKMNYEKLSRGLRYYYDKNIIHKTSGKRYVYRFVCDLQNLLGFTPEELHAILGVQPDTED
Conditions: protein: recombinant; tags: N-terminal GST; dsDNA, one strand shown. Summed up:
as §1

In the next assay the target is T9, SPDEF (Homo sapiens, UniProt O95238 1-335).
T9 sequence: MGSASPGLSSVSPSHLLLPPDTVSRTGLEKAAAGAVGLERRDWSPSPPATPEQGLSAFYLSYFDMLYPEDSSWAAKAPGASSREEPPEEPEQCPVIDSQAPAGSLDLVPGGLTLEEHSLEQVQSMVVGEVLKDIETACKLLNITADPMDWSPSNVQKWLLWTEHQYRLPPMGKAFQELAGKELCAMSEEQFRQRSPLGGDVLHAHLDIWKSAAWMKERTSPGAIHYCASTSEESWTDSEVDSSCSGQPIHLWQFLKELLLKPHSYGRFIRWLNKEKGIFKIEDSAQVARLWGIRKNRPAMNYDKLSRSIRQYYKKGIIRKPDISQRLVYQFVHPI
Conditions: protein: recombinant; tags: N-terminal GST; dsDNA, one strand shown. Summed up: as §1

The next assay deals with T10, ETV7 (Homo sapiens, UniProt Q9Y603 1-341).
T10 sequence: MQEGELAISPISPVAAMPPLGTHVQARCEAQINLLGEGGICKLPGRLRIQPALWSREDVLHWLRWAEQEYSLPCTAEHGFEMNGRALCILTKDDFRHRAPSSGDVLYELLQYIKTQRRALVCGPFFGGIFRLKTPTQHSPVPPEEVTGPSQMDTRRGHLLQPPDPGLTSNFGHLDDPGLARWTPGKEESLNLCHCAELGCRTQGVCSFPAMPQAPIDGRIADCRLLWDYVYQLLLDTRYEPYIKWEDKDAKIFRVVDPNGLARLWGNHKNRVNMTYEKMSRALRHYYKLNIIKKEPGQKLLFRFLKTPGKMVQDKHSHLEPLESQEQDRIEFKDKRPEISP
Conditions: protein: recombinant; tags: N-terminal GST; dsDNA, one strand shown. In short, it runs like this: as §1

The target of the next assay is T11, ELF5 (Homo sapiens, UniProt Q9UKW6-2 1-255).
T11 sequence: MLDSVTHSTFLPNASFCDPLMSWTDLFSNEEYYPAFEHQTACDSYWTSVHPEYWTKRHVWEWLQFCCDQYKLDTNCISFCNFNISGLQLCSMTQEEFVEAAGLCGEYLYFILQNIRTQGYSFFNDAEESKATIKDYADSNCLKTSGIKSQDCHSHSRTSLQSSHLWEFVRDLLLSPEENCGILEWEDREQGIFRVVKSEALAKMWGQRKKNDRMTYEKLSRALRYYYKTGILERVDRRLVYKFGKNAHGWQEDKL
Conditions: protein: recombinant; tags: N-terminal GST; dsDNA, one strand shown. Summed up: as §1

Another assay concerns the target T12, ETV3 (Homo sapiens, UniProt P41162-2 1-143).
T12 sequence: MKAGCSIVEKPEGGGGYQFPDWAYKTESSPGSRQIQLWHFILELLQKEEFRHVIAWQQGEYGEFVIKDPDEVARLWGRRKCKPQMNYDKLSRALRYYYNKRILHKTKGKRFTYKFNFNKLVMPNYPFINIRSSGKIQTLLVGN
Conditions: protein: recombinant; tags: N-terminal GST; dsDNA, one strand shown. In short, it runs like this: as §1

In a further assay the target is ETV6 (Homo sapiens, UniProt P41212 1-452). Conditions: protein: recombinant; tags: N-terminal GST; dsDNA, one strand shown. Summed up: as §1
Chain of ETV6 (P41212 whole entry): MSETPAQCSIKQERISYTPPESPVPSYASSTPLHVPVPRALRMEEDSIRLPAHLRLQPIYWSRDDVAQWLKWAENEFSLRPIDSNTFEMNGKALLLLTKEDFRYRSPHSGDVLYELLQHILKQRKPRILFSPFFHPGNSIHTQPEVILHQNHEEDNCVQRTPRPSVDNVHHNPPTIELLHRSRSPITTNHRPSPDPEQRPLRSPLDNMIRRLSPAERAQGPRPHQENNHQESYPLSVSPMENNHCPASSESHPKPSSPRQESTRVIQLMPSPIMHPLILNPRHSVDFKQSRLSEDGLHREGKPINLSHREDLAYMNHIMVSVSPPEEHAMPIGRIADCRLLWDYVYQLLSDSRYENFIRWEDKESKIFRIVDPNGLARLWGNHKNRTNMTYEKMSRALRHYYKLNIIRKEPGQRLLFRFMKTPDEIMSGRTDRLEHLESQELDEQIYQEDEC

Chain of HSF1 (Q00613 whole entry): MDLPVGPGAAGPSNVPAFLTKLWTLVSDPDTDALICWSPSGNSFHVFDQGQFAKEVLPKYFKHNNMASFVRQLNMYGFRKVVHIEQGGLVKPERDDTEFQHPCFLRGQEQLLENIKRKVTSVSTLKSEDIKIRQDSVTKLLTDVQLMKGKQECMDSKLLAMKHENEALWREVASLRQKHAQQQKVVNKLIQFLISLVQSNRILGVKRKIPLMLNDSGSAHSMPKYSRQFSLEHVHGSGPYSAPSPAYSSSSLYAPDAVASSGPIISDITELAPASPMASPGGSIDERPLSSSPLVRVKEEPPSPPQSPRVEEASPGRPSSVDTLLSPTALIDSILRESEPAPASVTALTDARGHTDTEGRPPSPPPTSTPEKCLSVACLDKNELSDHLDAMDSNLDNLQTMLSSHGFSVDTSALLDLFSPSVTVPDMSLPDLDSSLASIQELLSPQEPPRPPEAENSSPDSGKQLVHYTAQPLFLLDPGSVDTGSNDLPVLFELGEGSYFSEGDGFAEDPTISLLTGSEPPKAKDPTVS
Chain of ELF4 (Q99607 whole entry): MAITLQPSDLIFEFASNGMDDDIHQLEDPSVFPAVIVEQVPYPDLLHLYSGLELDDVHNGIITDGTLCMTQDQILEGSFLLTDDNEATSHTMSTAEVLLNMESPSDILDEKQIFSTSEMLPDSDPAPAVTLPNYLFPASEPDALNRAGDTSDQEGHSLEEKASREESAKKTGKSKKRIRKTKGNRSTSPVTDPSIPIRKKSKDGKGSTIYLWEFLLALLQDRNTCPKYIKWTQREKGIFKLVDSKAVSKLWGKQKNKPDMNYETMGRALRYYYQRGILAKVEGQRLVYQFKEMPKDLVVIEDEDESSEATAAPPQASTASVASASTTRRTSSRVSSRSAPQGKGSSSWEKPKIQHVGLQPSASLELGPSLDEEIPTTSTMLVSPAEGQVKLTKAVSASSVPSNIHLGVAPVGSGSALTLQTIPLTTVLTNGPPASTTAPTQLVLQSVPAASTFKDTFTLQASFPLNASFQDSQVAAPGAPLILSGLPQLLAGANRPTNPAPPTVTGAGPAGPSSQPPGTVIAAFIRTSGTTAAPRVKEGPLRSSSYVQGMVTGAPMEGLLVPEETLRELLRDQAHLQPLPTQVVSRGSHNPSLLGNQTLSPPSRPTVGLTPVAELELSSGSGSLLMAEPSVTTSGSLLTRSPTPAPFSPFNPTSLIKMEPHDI
Chain of ETV5 (P41161 whole entry): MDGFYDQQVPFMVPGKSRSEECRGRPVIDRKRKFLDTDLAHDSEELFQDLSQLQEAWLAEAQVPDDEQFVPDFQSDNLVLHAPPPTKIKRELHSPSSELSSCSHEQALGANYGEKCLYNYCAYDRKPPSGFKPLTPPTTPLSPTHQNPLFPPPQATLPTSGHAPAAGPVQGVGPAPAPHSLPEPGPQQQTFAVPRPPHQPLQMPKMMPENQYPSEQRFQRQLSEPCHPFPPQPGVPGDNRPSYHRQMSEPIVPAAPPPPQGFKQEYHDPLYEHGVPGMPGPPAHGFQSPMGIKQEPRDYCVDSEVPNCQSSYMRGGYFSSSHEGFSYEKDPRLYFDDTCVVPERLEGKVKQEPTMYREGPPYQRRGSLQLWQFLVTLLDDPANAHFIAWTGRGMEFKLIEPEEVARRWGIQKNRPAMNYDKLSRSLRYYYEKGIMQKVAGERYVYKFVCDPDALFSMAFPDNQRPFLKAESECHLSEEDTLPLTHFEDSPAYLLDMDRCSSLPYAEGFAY
Chain of ETV1 (P50549 whole entry): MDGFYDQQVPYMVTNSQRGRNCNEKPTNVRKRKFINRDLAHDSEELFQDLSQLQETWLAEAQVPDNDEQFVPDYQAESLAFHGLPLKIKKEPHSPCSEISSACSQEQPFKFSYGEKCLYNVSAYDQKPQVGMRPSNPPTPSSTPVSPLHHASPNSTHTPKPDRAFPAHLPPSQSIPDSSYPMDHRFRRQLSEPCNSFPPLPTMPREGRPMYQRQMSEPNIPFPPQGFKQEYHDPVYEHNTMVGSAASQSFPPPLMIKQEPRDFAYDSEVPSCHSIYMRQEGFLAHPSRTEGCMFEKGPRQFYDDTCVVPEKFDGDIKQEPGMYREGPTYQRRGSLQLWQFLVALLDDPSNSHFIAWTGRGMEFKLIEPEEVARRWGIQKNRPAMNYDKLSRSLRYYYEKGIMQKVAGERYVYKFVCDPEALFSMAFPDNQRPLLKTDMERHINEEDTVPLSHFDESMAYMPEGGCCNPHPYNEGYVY
Chain of CRX (O43186 whole entry): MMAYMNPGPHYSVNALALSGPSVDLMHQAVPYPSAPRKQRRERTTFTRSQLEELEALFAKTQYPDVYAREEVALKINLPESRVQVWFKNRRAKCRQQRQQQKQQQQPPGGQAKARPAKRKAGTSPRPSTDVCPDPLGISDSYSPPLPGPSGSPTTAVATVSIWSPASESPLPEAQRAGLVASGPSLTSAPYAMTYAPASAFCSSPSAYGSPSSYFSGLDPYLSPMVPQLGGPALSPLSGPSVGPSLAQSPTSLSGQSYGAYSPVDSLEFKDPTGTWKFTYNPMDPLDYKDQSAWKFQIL

With GCTTCA, the binding signal is 1.27 fold enrichment (6-mer frequency, TF over GST control) with FEV; 1.24 fold enrichment (6-mer frequency, TF over GST control) with ETV5; 1.23 fold enrichment (6-mer frequency, TF over GST control) with HSF1; 1.3 fold enrichment (6-mer frequency, TF over GST control) with SPIC; 1.29 fold enrichment (6-mer frequency, TF over GST control) in the assay with ELF4; 1.36 fold enrichment (6-mer frequency, TF over GST control) with ELK4. Moreover, the binding signal with ETV2 was 1.29 fold enrichment (6-mer frequency, TF over GST control); in the assay with ELF3 it was 1.31 fold enrichment (6-mer frequency, TF over GST control); in the assay with CRX, 1.1 fold enrichment (6-mer frequency, TF over GST control); in the assay with ETV1, 1.23 fold enrichment (6-mer frequency, TF over GST control); in the assay with ERF, 1.33 fold enrichment (6-mer frequency, TF over GST control); in the assay with ETV3L, 1.35 fold enrichment (6-mer frequency, TF over GST control). The binding signal with ETS2 was 1.27 fold enrichment (6-mer frequency, TF over GST control); with SPDEF, 1.31 fold enrichment (6-mer frequency, TF over GST control); with ETV7, 1.34 fold enrichment (6-mer frequency, TF over GST control); in the assay with ELF5 it was 1.28 fold enrichment (6-mer frequency, TF over GST control); with ETV3, 1.24 fold enrichment (6-mer frequency, TF over GST control); in the assay with ETV6, 1.33 fold enrichment (6-mer frequency, TF over GST control).
